Our source for the survival values is PubChem BioAssay AID463173 (ICCB-Longwood Screening Facility, Harvard Medical School, 2010).

Among all 52,000 compounds or so, about 4,300 (8.3%) were called active. This excerpt belongs to a sample that is enriched for actives. Unmarked numbers belong to inactive results. No stated cut-off is given here; in the data, active means survival mostly below about 52% (no sharp cut-off); inactive means mostly above about 56%.

This test deals with DeltatarO mutant. The test is described as follows: S. aureus survival, RN4220 and DeltatarO strains – OD600, teichoic acid synthesis inhibitors, primary screen (AID 463173). Particulars: S. aureus RN4220 wild type/DeltatarO growth, OD600, 18 h, stronger effect = lower value, screened at 18.75 µg/mL (by protocol).
`COc1ccc(CC(=O)N2N=C(c3ccncc3)CC2(O)C(F)(F)F)cc1` (stereo not given): the survival is 104%.

For the compound `CCOc1ccc(S(=O)(=O)Nc2ccc(OC)c(Cl)c2)c2cccnc12`, the survival is 70%. The result for `COc1ccc(Cn2nnc3c(=O)[nH]c(C4CCCN(C(=O)c5ccc(C)cc5)C4)nc32)cc1` (stereo not given) reads 107%; that for `O=C1CCN(C(=O)/C=C/c2ccccc2)c2ccccc21`, 88%; that for `CCC(=O)N(c1nnc(-c2cc(OC)c(OC)c(OC)c2)s1)C1CCCC1`, 65%. `O=C(NCc1ccccc1)c1ccc2c(c1)sc1nc(-c3ccc(F)cc3)cn12`: the survival was 101%.

`CCOc1ccc(N2CC(c3nc4ccccc4n3CC(C)C)CC2=O)cc1` (stereo not given): the survival is 56%. Take `Cc1cccc(Cn2nnc3c(=O)[nH]c(C4CCCN(C(=O)c5ccc(C(C)(C)C)cc5)C4)nc32)c1` (stereo not given): the survival is 18% (active). `CCOC(=O)c1c(SCC(=O)Nc2nc3ccc(C)cc3s2)nc(=O)[nH]c1C`: the survival is 70%. The same measure for `Cc1nn(-c2cc(N3CCOCC3)ccc2N)c(=O)c2ccccc12`: 76%; for `COc1ccc(CC(=O)NCCc2csc(-c3ccc(C(F)(F)F)cc3)n2)cc1`: -5% (active); for `CCCn1c2ccccc2c2cnn(CC(=O)NCC3CCN(Cc4ccccc4C)CC3)c(=O)c21`: 55%. Turning to `O=C(c1cccc(F)c1)N1CCC(c2c[nH]c3ccccc23)(c2c[nH]c3ccccc23)CC1`, the survival was 86%. The result for `O=C(CNS(=O)(=O)c1ccc(Cl)cc1)NN=C1CCCCC1` reads 92%; that for `Cc1ccccc1CN(Cc1ccco1)C(=O)c1cc2ccccc2oc1=O`, 44% (active). The same measure for `CCOC(=O)c1sc2cccc(F)c2c1S(=O)(=O)N1CCN(c2cccc(Cl)c2)CC1`: 102%; for `COCCCNC(=O)C(=O)NCC(c1ccc2c(c1)OCO2)N1CCOCC1` (stereo not given): 95%.

As for `Cc1ccc(N2C(=O)CCSC23C(=O)N(Cc2ccccc2)c2ccccc23)cc1` (stereo not given), the survival is 89%. The same measure for `COc1ccc(S(=O)(=O)N2CCN(S(=O)(=O)c3ccccc3)CC2)cc1`: 87%; for `Cc1cccc(OCC(=O)Nc2ccccc2OCc2cc(=O)n3cc(C)ccc3n2)c1`: 94%; for `CN(C)c1ccc(CNC(=O)CCCN2C(=O)c3cccnc3Oc3ccc(Cl)cc32)cc1`: 81%. Consider `COc1cc(NC(=O)Cn2ccn(-c3cc(C)cc(C)c3)c(=O)c2=O)cc(OC)c1`, for which the survival is 71%. For the compound `CCn1cc(S(=O)(=O)c2cccc(C)c2)c(=O)c2cc(F)c(N3CCN(c4ccccc4)CC3)cc21`, the survival is 84%.

In the case of `Cc1cc(C)cc(NS(=O)(=O)c2ccc3[nH]cc(C(=O)N(C)Cc4ccccc4)c(=O)c3c2)c1`, the survival was 102%. The result for `COc1ccc(-c2nc(CSCC(=O)NCc3ccccc3Cl)c(C)o2)cc1OC` reads 46% (active); that for `Cc1ccc(C)c(Cn2c3ccccc3c3cnn(CC(=O)NCC(C)c4ccccc4)c(=O)c32)c1` (stereo not given), 72%; that for `Cc1ccc(N(CC(C)C)S(=O)(=O)c2nnc(NC(=O)C(C)C)s2)cc1`, 72%.

With `Nc1c(C(=O)Nc2cccc(Cl)c2)sc2nc3c(cc12)CN(Cc1ccccc1)CC3`, the survival was 69%. For the compound `CCOCCCNC(=O)c1c(NC(=O)c2nc(SC)ncc2Cl)sc2c1CCCC2`, the survival was 64%. The same measure for `O=C(O)c1ccc(NC(=O)c2cc(S(=O)(=O)N3CCCCC3)c(Cl)cc2Cl)cc1`: 165%.

For `CC1Cc2ccccc2N1C(=O)CSc1nnc(-c2cccc(Cl)c2)o1` (stereo not given), the survival was 34% (active). The result for `CCOc1ccc(CNC(=O)Cn2c(=O)c3cccn3c3cccnc32)cc1` reads 70%; that for `CC(C)c1ccc2oc(-c3cccc(NC(=O)c4ccc5c(c4)OCCO5)c3)nc2c1`, 28% (active); that for `COc1ccc(C(NC(C)=O)c2ccc(OC)cc2)cc1`, 77%. The same measure for `CCn1c(SC)nnc1C1CCCN1CC(=O)N1CCN(Cc2ccc3c(c2)OCO3)CC1` (stereo not given): 79%; for `Cc1coc2c(C)c3oc(=O)c(CC(=O)N4CCCCC4)c(C)c3cc12`: 79%; for `COc1c(C)cccc1C(=O)Nc1cccc2ccc(C)nc12`: -1% (active). As for `CC(=O)c1cccc(NC(=O)c2cc3c(s2)-c2c(C)cccc2OC3)c1`, the survival is 120%.

As to `COc1nnc(-c2ccc(N3CCCCC3)c(NC(=O)c3ccccc3Cl)c2)c2ccccc12`, the survival was -1% (active).

For the compound `CCOC(=O)c1c(S(=O)(=O)NCC(=O)Nc2ccc(C)c(Cl)c2)c(C)n(C)c1C`, the survival was 61%. `Cc1ccc(CCNC(=O)CCn2nc(-c3ccc(C)cc3)ccc2=O)cc1`: the survival is 94%. As for `COc1ccccc1NC(=O)CCS(=O)(=O)c1cc2c3c(c1)CCN3C(=O)CC2`, the survival was 99%. The same measure for `CC(=O)c1sc2c(c1C)c(=O)n(-c1ccc(Cl)cc1)c(=O)n2Cc1cc(=O)n2cc(Cl)ccc2n1`: 58%. The result for `O=C(Nc1cccc(Cl)c1)c1cc(-c2ccc3c(c2)OCO3)on1` reads 77%; that for `COc1ccc(CC(=O)N2CC(=O)Nc3ccc(Br)cc3C2c2ccc(F)cc2)cc1` (stereo not given), 30% (active); that for `O=C1Nc2nc(=O)nc3[nH]c(=O)nc(n23)N1`, 97%. Consider `COc1ccc(-c2nc(CSCC(=O)N3CCN(c4cccc(C)c4C)CC3)c(C)o2)cc1OC`, for which the survival is 49%.

With `CNC(=O)c1cc2c(n(-c3ccc(C)cc3)c1=O)CC(C)(C)CC2=O`, the survival was 93%.

`O=C(NC1CCCCC1)c1ccc(Cn2c(SCc3ccccc3)nc3cccnc32)cc1`: the survival was 83%. The result for `Cc1ccc2c(=O)cc(C(=O)Nc3sc4c(c3C(=O)NCc3ccccc3)CCCC4)oc2c1C` reads 89%; that for `CCN(CC)S(=O)(=O)c1ccc2c(c1)nc(CN(C)C(=O)Nc1ccc(C)c(Cl)c1)n2C`, 86%; that for `Cc1ccccc1Cn1c(CCCNC(=O)C2CCCCC2)nc2ccccc21`, 90%.

As to `Cc1ccc(C)c(N2CCN(Cc3nnc(-c4ccccc4)o3)CC2)c1`, the survival was 91%. In the case of `Cc1ccc(N(CC(=O)Nc2ccc(C)c(F)c2)S(=O)(=O)c2c(C)n[nH]c2C)cc1`, the survival was 66%. Regarding `CCOc1ccc(N2CC(c3nc4ccccc4n3CCC3CCCCC3)CC2=O)cc1` (stereo not given), the survival is 33% (active).
